# Data: PubChem BioAssay AID1476 (National Center for Advancing Translational Sciences (NCATS), 2009)
# In all, about 200,000 compounds went through this assay and about 4,500 (2.2%) were called active. Roughly 12% stayed inconclusive and do not appear here. Shown is part of a subset that was picked to be rich in actives. Unmarked numbers belong to inactive results. Calls follow the shape of the dose curve; as a rule, active = well fitted inhibition curve with a large enough effect; inconclusive = small, poorly fitted or top-dose-only effect, or effect the other way; inactive = flat fitted curve, though single readings scatter.
# Molecular target: Cruzipain (Trypanosoma cruzi) (UniProt P25779)
# Experiment: qHTS Assay for Promiscuous and Specific Inhibitors of Cruzain (without detergent); also: nearly all actives have a fitted effect of over 40% in size;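 as to max response, negative = inhibition: plate controls were enzyme without inhibitor for no effect and buffer without enzyme for full effect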
# Details: purified cruzain, Z-FR-AMC fluorescence, no detergent
# Procedure, shortened: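 Detergent-free condition (0.00005% Triton X-100) in acetate buffer pH 5.5 with DTT. 1.5 nM enzyme and compound were pre-mixed 15 min, then 2 uM Z-FR-AMC substrate added; reaction progress from fluorescence change between first and third reads (60 s).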
# Potency is read from the fitted curve at half-maximal effect.
# Sequence of Cruzipain (Trypanosoma cruzi) (P25779 123-467 limits assumed): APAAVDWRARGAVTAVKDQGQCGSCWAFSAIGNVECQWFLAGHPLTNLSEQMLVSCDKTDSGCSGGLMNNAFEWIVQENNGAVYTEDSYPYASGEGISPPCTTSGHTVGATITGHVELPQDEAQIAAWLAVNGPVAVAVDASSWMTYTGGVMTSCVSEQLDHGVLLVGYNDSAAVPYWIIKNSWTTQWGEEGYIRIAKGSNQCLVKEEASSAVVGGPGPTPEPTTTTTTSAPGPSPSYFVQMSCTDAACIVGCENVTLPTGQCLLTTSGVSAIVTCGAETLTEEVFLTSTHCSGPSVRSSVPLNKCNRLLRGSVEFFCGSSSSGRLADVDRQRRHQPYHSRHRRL
Structure (SMILES),"max response, negative = inhibition [%]",Potency
CCc1nn(CC(=O)N2CCN(c3cccc(C(F)(F)F)c3)CC2)c(=O)c2cc3occc3n12,-20.3,
COc1ccc(C)cc1Nc1nc2ccccc2c2nnc(C)n12,-0.388,
COc1ccc(C2Sc3ccccc3NC3=C2C(=O)c2ccccc23)c(OC)c1OC (stereo not given),-2.6,
O=C(COc1ccccc1)NCCc1nc2ccccc2[nH]1,,1 µM (active)
Cc1cn(C)c(CC(=O)NCc2ccccc2)c1C(=O)O,-3.27,
COc1cccc(CNC(=O)c2ccc3c(c2)N(Cc2ccc(C(F)(F)F)cc2)C(=O)c2ccccc2S3)c1OC,,10 µM (active)
CC(=O)c1ccc(NC(=O)C2CCN(S(=O)(=O)c3c(C)noc3/C=C/c3ccc(C)cc3)CC2)cc1,9.83,
CCCCn1c(=N)c(S(=O)(=O)c2ccccc2)cc2c(=O)n3cccc(C)c3nc21,14.5,
Cc1ccc(C2C=C(c3ccc(Cl)cc3)Nc3nc(NC(=O)CCC(=O)O)nn32)cc1 (stereo not given),-6.04,
COC(=O)c1c(NC(=O)CN2CCN(S(=O)(=O)c3ccccc3[N+](=O)[O-])CC2)sc2c1CCC(C)C2 (stereo not given),,10 µM (active)
O=C(CCCCn1c(=O)[nH]c2ccccc2c1=O)NCc1ccc2c(c1)OCO2,8.55,
C=CCNc1nnc(C)c2ccccc12,-10.1,
Cn1cc(/C=C/c2nc3ccccc3c(=O)n2-c2cccc([N+](=O)[O-])c2)c2ccccc21,,10 µM (active)
Cc1ccc(-c2nc(-c3cccnc3)sc2CC(=O)Nc2ccc(C)c(Cl)c2)cc1,,25.1 µM (active)
N#CCSc1nc2c(c(=O)n1Cc1ccccc1)C1(CCCC1)Cc1ccccc1-2,,12.6 µM (active)
COc1ccc(CNC(=O)Cn2nnc(-c3ccccc3F)n2)cc1,-5.04,
Cc1cccc(NC(=O)Cn2c(=O)n(CCC(C)C)c(=O)c3cccnc32)c1,-11.5,
Cc1cccc(-n2c(SCC(N)=O)nc3c(c2=O)C2(CCCCC2)Cc2ccccc2-3)c1,-0.318,
CCOC(=O)c1sc(NC(=O)CSc2nc3c(c(=O)n2-c2ccccc2)SCC3)c(C(=O)OCC)c1C,-25.7,
CO/N=C(/CS(=O)(=O)c1ccc(Br)cc1)c1ccc(OC)cc1,0.45,
O=C(CN1CCSc2ccccc21)N1CCN(c2ccccc2)CC1,-4.92,
Cc1n[nH]c(=O)n1-c1ccc(Oc2ccccc2)cc1,4.55,
Cc1ccc(Cc2cnc(NC(=O)/C(C#N)=C/c3ccc(-c4cccc([N+](=O)[O-])c4)o3)s2)cc1,,3.16 µM (active)

Structure (SMILES),"max response, negative = inhibition [%]",Potency
Cc1cc(C)c(NC(=O)Cn2c(SCC(=O)NCc3ccccc3)nc3ccccc32)c(C)c1,7.19,
CC(=O)c1c(C)[nH]c(C(=O)OCC(=O)Nc2sc3c(c2C#N)CCCC3)c1C,11.6,
CCCCCN1CC(O)=C(c2ccccc2)C1=N,-0.607,
Cc1cc(C)c2oc(-c3cccc(NC(=O)c4cccc(F)c4)c3C)nc2c1,-10.4,
COc1ccc(OCCCn2c(C)nc3cc(C)c(C)cc32)cc1,11.2,
Cc1cc(C)cc(NC(=O)CSc2oc(-c3ccccc3)nc2S(=O)(=O)c2ccc(Cl)cc2)c1,-6.39,
COc1cccc(NC(=O)C(Sc2nc3ccccc3c(=O)n2CC(C)C)c2ccccc2)c1 (stereo not given),,5.01 µM (active)
O=C(CC(NCc1cccnc1)C(=O)O)Nc1ccc(O)cc1 (stereo not given),7.85,
CCN(c1ccc(Cl)cc1)S(=O)(=O)c1nnc(NC(=O)c2ccco2)s1,3.14,
Cc1ccccc1CSc1nc(-c2ccccc2)nc2c1Cc1c(CO)cnc(C)c1O2,-5.34,
O=C(COc1ccc(Cl)cc1)Nc1ccccc1OCc1cc(=O)n2ccccc2n1,-0.406,
O=C(Nc1ccccc1)c1ccc2c(c1)OCO2,1.37,
O=c1cc(Cn2nnc(-c3ccc(Cl)cc3)n2)nc2sccn12,0.777,
COc1ccc(-n2ccnc(NCCc3ccc(Cl)cc3)c2=O)cc1OC,16.8,
Cc1ccccc1CNC(=O)CCCn1nc(C)c2sc3ccccc3c2c1=O,,25.1 µM (active)
CCC1=Nc2cc(C(=O)NCC(C)c3ccccc3)ccc2Sc2ccc(C)cc21 (stereo not given),,12.6 µM (active)
O=C(NCCc1ccccc1)c1ccc2c(c1)N(Cc1ccc(F)cc1)C(=O)c1ccccc1S2(=O)=O,2.91,
COc1cc(C2c3c(oc4ccccc4c3=O)C(=O)N2c2nc(C)c(C)s2)ccc1O (stereo not given),-4.14,
Cc1ccc(NC(=O)CN2C(=O)C(c3ccc(F)cc3)=NC23CCCCCC3)c(C)c1,4.08,
Cc1cc(C)cc(NC(=O)CSc2nc3nccnc3c(=O)n2CCc2c[nH]c3ccccc23)c1,-2.15,
COC(=O)CSc1nc(C2CC2)nc2ccccc12,-5.14,
Cc1cc2[nH]ncc2cc1NC(=S)NC(=O)c1ccccc1,0.868,
N#Cc1ccccc1Cn1cnc2nc3c(cc2c1=O)CCCC3,2.69,

Structure (SMILES),"max response, negative = inhibition [%]",Potency
CCCSc1ncc(Cl)c(C(=O)Nc2sc3c(c2C(=O)NCCOC)CCCC3)n1,-6.84,
Cc1ccc(-c2csc(NC(=O)c3cccs3)n2)cc1,7.26,
O=C(CCc1nc(CN2CCN(S(=O)(=O)c3ccc(Br)cc3)CC2)no1)N1CCCCC1,27,
O=C(CSc1ncc(-c2ccccc2)[nH]1)Nc1ccc(F)cc1F,8.99,
CNC(=S)NNC(=O)c1sccc1OCc1ccccc1,-0.842,
CCn1c2ccccc2c2cc(NC(=O)COC(=O)c3cc(S(=O)(=O)N4CCCCC4)ccc3Cl)ccc21,,6.31 µM (active)
Cc1ccc2c(c1)c1c(c(=O)n(-c3ccccc3)c(=O)n1CC(=O)c1ccc(Cl)cc1)n2C,12.5,
Cc1nn(CC(=O)NCCc2ccccc2)c(=O)c2c1sc1ccccc12,-12,
COc1cccc(NC(=O)Cn2c(=O)cc(C)c3c(C)nn(-c4cccc(F)c4)c32)c1,-8.29,
O=C(Nc1cccc2ncccc12)c1ccc(-c2ccc(Cl)cc2Cl)o1,-11.1,
Cc1ccc(S(=O)(=O)N(CC(=O)Nc2ccc(Cl)cc2Cl)c2ccccc2C)cc1,-29.7,
CCOC(=O)c1ccc(NC(=O)CCn2c(=O)oc3ccccc32)cc1,-3.92,
CC(C)(C)OC(=O)N1CCC(c2c(C(=O)NCCc3ccsc3)cnn2-c2ccc(F)cc2F)CC1,-13.2,
CCCCN1C(=O)c2[nH]nc(-c3ccccc3O)c2C1c1cccc(OCc2ccccc2)c1 (stereo not given),-70.8,
Cc1ccc(N=C2NC(=O)/C(=C/C=C/c3ccco3)S2)cc1C,-3.89,
O=C1N(Cc2ccccc2)c2ccc(Cl)cc2C1(O)c1c[nH]c2ccccc12 (stereo not given),18.9,
Cc1ccc2nc(/C(C#N)=C/c3ccccc3F)[nH]c2c1,-17.7,
COc1cccc(/C=C(/CC(=O)Nc2ccc(N3CCOCC3)cc2)c2nc3ccccc3s2)c1,-7.21,
Cc1ccc(-c2nc3ccccc3[nH]2)cc1NC(=O)c1sc2ccccc2c1Cl,,7.94 µM (active)
O=c1cc(CN2CCN(c3cccc(Cl)c3)CC2)c2cc3c(cc2o1)CCCC3,,12.6 µM (active)
CC(C)(C)c1ccc(OCC(=O)N2CCC(c3nc4ccccc4s3)CC2)cc1,-14.4,
O=C(COc1ccc([N+](=O)[O-])cc1)Nc1ccc(N2CCCC2)cc1,,7.94 µM (active)
COc1ccc2cc(CNc3ccc(OC)c(OC)c3)c(=O)n(CC(=O)Nc3ccccc3F)c2c1,13.9,

Structure (SMILES),"max response, negative = inhibition [%]",Potency
COc1cccc(-c2cc(C(=O)N/N=C/c3ccc(OC)c(COC(C)=O)c3)c3ccccc3n2)c1,-16,
O=C1C2N=NN(CC(=O)N3N=C(c4cccc5ccccc45)CC3c3ccccc3)C2C(=O)N1c1ccccc1 (stereo not given),,5.01 µM (active)
CN(C)c1ccc(NC(=S)N(CCc2ccccc2)C2CC(=O)N(c3c(Cl)cccc3Cl)C2=O)cc1 (stereo not given),,15.8 µM (active)
Cc1nc(SCCOc2ccc(Cl)cc2)[nH]c(=O)c1Cc1ccccc1,-8.31,
O=c1cc(-c2ccc(O)c(O)c2)oc2cccc(O)c12,0.411,
CCOc1cccc2sc(N3CCN(C(=O)C4CC4)CC3)nc12,4.68,
CCN(c1ncnc2c1cnn2-c1ccc(C)cc1)C1CCCCC1,2.47,
O=C(/C=C/Nc1ccccc1)c1cnc(-c2ccccc2)s1,,12.6 µM (active)
CC(C)(C)C1C/C(=C/c2ccco2)C(=O)/C(=C/c2ccco2)C1 (stereo not given),22.8,
COc1ccc(S(=O)(=O)N2CCCC(C(=O)Nc3ccc(NC(=O)c4ccccn4)cc3)C2)cc1 (stereo not given),-11.4,
CC1Cc2ccccc2N1C(=O)CSc1nc2ccccc2o1 (stereo not given),-7.1,
c1ccc(CSc2nnc(-c3ccco3)n2Cc2ccccc2)cc1,-8.71,
Cc1nn(C(C)C(=O)Nc2ccc(C(C)C)cc2)c(=O)c2c1sc1ccccc12 (stereo not given),-0.208,
COc1ccc(-n2c(SCC(=O)Nc3ccc(Cl)c(C)c3)nc3n[nH]c(C)c3c2=N)cc1,-5.01,
Cc1ccc(C(=O)Nc2c(C(=O)NC(C)(C)C)oc3ccccc23)cc1,11.2,
O=C(CC1C(=O)N(c2ccccc2)C(=O)N1CCc1cccs1)Nc1ccc(F)cc1 (stereo not given),2.56,
Cc1nc(-c2ccc(NC(=O)c3cccs3)cc2)cs1,-25.5,
COc1ccc(/C=N/NC(=O)c2ccc(Cl)cc2)cc1COC(C)=O,7.25,
CN(C)CCNC(=O)/C(=C/c1cccc([N+](=O)[O-])c1)NC(=O)c1ccccc1,-6.18,
COc1ccc(CCNC(=O)c2cnc3sc(N4CCCCCC4)nn3c2=O)cc1OC,2.6,
Cc1ccc(-c2nn3c(=O)cc(CN4CCN(C(=O)Nc5cccc(C(F)(F)F)c5)CC4)nc3s2)cc1,-9.63,
